The list is not random: actives were taken first. Their share in the collection is about 4.7%.
TRHR enhancer – qHTS for Small Molecule Agonists and Allosteric Enhancers of Human TRH Receptor: Primary Screen for Enhancers | Thyrotropin-releasing hormone receptor (Homo sapiens), P34981 | TRHR cells, fluo-8 calcium fluorescence, EC20 TRH enhancement | enhancement, % at 2 µM | hit rate 0.66% among 360,000 | AID 493056, 2011; in the data active = enhancement above about 30%; note: 0% is about no effect
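TRHR-expressing cells loaded with fluo-8 calcium dye were read kinetically (ex 480/em 530) during compound addition, then stimulated with an EC20 of TRH (10 nM final). Enhancement of the Gq-mediated intracellular calcium response was scored.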
TRHR ag – qHTS for Small Molecule Agonists and Allosteric Enhancers of Human TRH Receptor: Primary Screen for Agonists | TRHR cells, calcium flux fluo-8, FDSS agonist mode | Thyrotropin-releasing hormone receptor (Homo sapiens), P34981 | activation, % at 2 µM | AID 493084, 2011 | hit rate 0.18% among 360,000; note: 0% is about no effect
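TRHR-expressing cells, plated overnight in medium with 10% serum, were loaded with fluo-8 calcium dye at room temperature. After a 10 s baseline, library compound was pin-added and calcium release was recorded kinetically (ex 480/em 530) as agonist response.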
D1 antagonist – Antagonist of Human D 1 Dopamine Receptor: qHTS | D(1A) dopamine receptor (Homo sapiens), P21728 | HEK293 TREx D1 cells, calcium flux, dopamine EC80; active compounds read low | activity change, negative = inhibition, % at 10 µM | hit rate 3.2% among 360,000 | AID 504652, 2011; in the data active = activity change below about -30%; note: % is set by controls: 0 for no effect and ±100 for the full control effect
Target sequence (P21728 whole entry, looked up): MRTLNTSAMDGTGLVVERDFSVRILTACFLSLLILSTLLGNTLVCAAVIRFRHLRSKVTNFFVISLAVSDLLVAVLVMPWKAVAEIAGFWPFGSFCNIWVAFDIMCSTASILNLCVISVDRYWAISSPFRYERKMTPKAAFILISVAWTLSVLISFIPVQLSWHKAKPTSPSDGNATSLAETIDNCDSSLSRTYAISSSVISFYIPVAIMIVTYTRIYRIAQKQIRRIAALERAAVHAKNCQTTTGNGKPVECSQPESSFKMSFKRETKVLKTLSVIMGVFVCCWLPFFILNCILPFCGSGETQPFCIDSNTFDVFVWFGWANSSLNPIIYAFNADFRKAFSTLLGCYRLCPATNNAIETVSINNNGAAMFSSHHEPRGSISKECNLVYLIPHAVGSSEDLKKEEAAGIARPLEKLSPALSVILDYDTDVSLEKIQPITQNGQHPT
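Cells carrying a force-coupled, tetracycline-inducible human D1 receptor report calcium flux. Each well gets a 10 s baseline, compound with 180 s monitoring, then an EC80 dopamine stimulus with a second 180 s kinetic read.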
D1 potentiator – Potentiators of Human D1 Dopamine Receptor: qHTS | D(1A) dopamine receptor (Homo sapiens), P21728 | HEK293 TREx D1 cells, calcium flux, dopamine EC20 potentiation | potentiation, % at 10 µM | hit rate 0.036% among 360,000; in the data active = potentiation above about 30%; note: 0% is about no effect
D1 agonist – Allosteric Agonists of the Human D1 Dopamine Receptor: qHTS; activation, % at 2 µM; AID 504660, 2011; D(1A) dopamine receptor (Homo sapiens), P21728; hit rate 1% among 360,000; HEK293 T-REx D1 cells, calcium flux, agonist mode; note: 0% is about no effect
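Tetracycline-induced HEK293 TREx D1 cells, force-coupled to calcium signalling, were dye-loaded with a no-wash calcium kit. Compound was pin-added after a 10 s baseline. Fluorescence was read kinetically at 1 cycle/s for 180 s, with calcium rises flagged as agonism.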
Numbers without * were called inactive; . = not tested or not shown. Cut-off read from the data, not from the text of the source, unless noted: active = activation above about 30%; inactive = the rest.

SMILES	TRHR enhancer	TRHR ag	D1 antagonist	D1 potentiator	D1 agonist
CCC(C)NC(=O)CSc1nc(-c2ccc(F)cc2)cc(C(F)(F)F)n1 (stereo not given)	10	-1	-4	-5	2
CCOc1ccc(-c2c(C)nn3c(C)c(C(=O)NCc4ccc(C)o4)cnc23)cc1OCC	-4	0	-34*	-7	5
COc1ccc(OCCCC(=O)Nc2cc(Cl)ccc2-n2cncn2)cc1	-3	1	-10	-4	0
O=C(NCc1ccccc1Cl)c1ccc2c(c1)nnn2C1CCCC1	2	0	-34*	-4	7
COC(=O)N/N=C(\C)c1ccc(-n2ccnc2)cc1	41*	0	2	0	3
O=C(c1cn(CCOc2ccccc2F)c2ccccc12)C1CCCCC1	-7	1	0	-4	15
COc1ccccc1-c1c(C)nn2c(-c3ccccc3)cc(C)nc12	-1	0	-2	4	2
CC(C)NC(=O)CN1C(=O)c2ccccc2S1(=O)=O	-2	0	-10	-2	2
COc1ccccc1CNc1ncnc2sccc12	10	-1	-31*	-8	31*
COc1ccc(N2CCN(C(=O)CCCNC(=O)Cn3cnc4sc(C)c(C)c4c3=O)CC2)cc1	-4	-1	-42*	6	1
O=C(Cc1cccs1)NC1CC(=O)N(c2ccc(F)cc2)C1 (stereo not given)	-3	0	.	-2	0
CCCCCCCCCCOC(=O)Cn1c(COc2cccc(C)c2)[n+](C)c2ccccc21	-6	0	-19	7	116*
O=C(Cn1cc(C(=O)C2CC2)c2ccccc21)Nc1ccc(Br)cc1	4	3	11	-4	23
O=C(CN1C(=O)COc2ccc(S(=O)(=O)N3CCCCC3)cc21)NCCc1ccc(Cl)cc1	-15	0	1	-2	2
CCN1CCN(c2ncc3c(n2)CCN(Cc2cc(Br)cs2)C3)CC1	5	0	-24	0	20
O=C(NCCC(=O)N1CCCC(C(F)(F)F)C1)c1ccccc1Cl (stereo not given)	-4	4	1	3	1
CN(Cc1ccccc1Br)C(=O)CN1C(=O)NC2(CCCCCC2)C1=O	-22	-1	-76*	-5	-1
CSc1ccccc1-n1nnnc1SCc1ccccc1	11	-1	-6	-1	46*
Cc1c(C(=O)c2ccc(F)cc2)c2ccccn2c1CCc1ccccn1	2	0	-54*	-13	1
CC1=CC(C)(C)N2C(=O)C3(C(C#N)=C(N)Oc4cc(O)ccc43)c3cccc1c32 (stereo not given)	32*	0	-2	-1	0
Cn1nnnc1SCCNC(=O)C1CCC(=O)N(CCc2ccccc2)C1 (stereo not given)	3	1	11	-1	1
C/C(=N\Nc1nc2ccccc2[nH]1)c1ccc(C)o1	2	0	-52*	-9	3
Cc1cc(=O)oc2c(CN3CCCCC3)c(O)c(Cl)cc12	19	-1	-15	-3	-3
COc1ccccc1CNC(=O)CN1C(=O)CCc2cc(S(=O)(=O)N3CCOCC3)ccc21	1	-1	4	0	2
Cc1ccc(NC(=O)CN(C)C(=O)/C=C/c2ccc3c(c2)OCO3)cc1	-2	-1	14	-6	0
SMILES	TRHR enhancer	TRHR ag	D1 antagonist	D1 potentiator	D1 agonist
CCc1ccc(CN2CCCC(CNC(=O)c3cc(OC)cc(OC)c3)C2)cc1 (stereo not given)	-4	0	-37*	0	9
Cc1nc(SC(C)C(=O)NCC2CCCO2)c2cc(-c3ccccc3)sc2n1 (stereo not given)	2	0	-9	-10	10
CNC(=S)N(C)/N=C1/C(=O)N(Cc2c(Cl)cccc2Cl)c2ccccc21	-10	-2	-34*	-4	6
COc1ccc(CCNC(=O)c2ccc3c(c2)CCN3S(=O)(=O)c2ccccc2)cc1OC	0	-2	-21	4	4
Cc1ccc2c(c1)[C@@H]1CN(C)CC[C@@H]1N2S(=O)(=O)c1ccc(F)cc1	-4	1	-3	-10	7
COc1cc2c(cc1OC)C(COc1ccc(C(C)C)cc1)N(C(=O)COc1ccccc1)CC2 (stereo not given)	7	1	-10	-2	7
O=C1C2=C(C(=O)c3ccccc31)C1O[C@](CCCCN3C(=O)c4ccccc4C3=O)(Cc3ccccc31)O2	3	0	-15	-3	1
O=C(CSc1nnc(-c2cccc(Br)c2)o1)N1CCOCC1	31*	-1	-8	-2	4
CC(=O)Nc1ccc(S(=O)(=O)NCCC(=O)Nc2ccc(C)c(F)c2)cc1	4	0	-7	2	0
O=C(Nc1ccc(F)cc1)Nc1ccc2c(c1)CCC2	35*	1	-17	-7	2
Cc1ccc(Nc2cc(C)c3ccc(O)cc3n2)cc1C	10	1	3	-19	33*
Cc1c(C(=O)OCC(=O)N2c3ccccc3CC2C)oc2ccccc12 (stereo not given)	-6	1	-65*	1	1
Cc1cc2oc(C(=O)Nc3ccc(S(=O)(=O)N(C)Cc4ccccc4)cc3)cc(=O)c2cc1C	31*	0	1	5	1
CN1C(=O)CC(c2ccccc2)CC1=O	2	0	-7	-2	4
Cc1ccccc1NC(=O)c1cc2c(-c3ccccc3)nn(-c3ccccc3)c2s1	20	0	-7	-3	4
Cc1cccc(OCC(=O)Nc2cccc(C(=O)OCc3cc(=O)n4nc(C(C)C)sc4n3)c2)c1	-5	0	-1	-1	5
Cc1ccccc1C(=O)NC1(C(F)(F)F)N=C(c2ccccc2)N(Cc2ccccc2)C1=O (stereo not given)	-1	-4	-3	-2	8
CCSc1cc(N2CCCC2)nc(-c2cccc(C)c2)n1	31*	-1	5	6	16

High-throughput results from PubChem BioAssay.
